Measurements taken from PubChem BioAssay AID2685 (National Center for Advancing Translational Sciences (NCATS), 2010).
Screen size: about 320,000 compounds; about 2,100 (0.66%) were called active. Inconclusive results (about 53%) are left out. The call rests on the fitted dose curve; in most records, active means well fitted inhibition curve with a large enough effect in the signal ratio, with a control signal flat (not every such curve was filed as active); inconclusive means small, poorly fitted or top-dose-only effect, or effect the other way, or a change in a side signal; inactive means flat fitted curve, though single readings scatter; the % refers to the signal ratio. Shown is part of a subset that was picked to be rich in actives.
Potency means the concentration at half of the fitted maximal effect.

Experiment: qHTS Assay for Lipid Storage Modulators in Drosophila S3 Cells;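 on cell number change: cells counted by Cell Tracker Red CMTPX staining in the red channel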
Details: BODIPY lipid droplet fluorescence, 18-24 h, cells fed with added oleic acid; cell number change: measured here: cell count max response; series mostly up to 46.1 µM
How it was run: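 Drosophila S3 cells got compounds at several concentrations plus oleic acid (400 uM solution). Laser-scanning cytometry with 488 nm excitation read lipid droplets at 500-530 nm and cells at 575-640 nm. Percent activity was relative to 20 uM Triacsin C.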
With `Cc1cnc(NC(=O)CCNC(=O)c2ccccc2Cl)s1` the Potency was “inactive”.
In the case of `Cc1noc(C(=O)NCc2cccnc2)c1Cl`, the Potency is reported as “inactive” and the cell number change is reported as 3.97%.
For `CCOC(=O)Nc1ccc2c(CN3CCN(S(=O)(=O)c4ccccc4)CC3)cc(=O)oc2c1`, the Potency was “inactive” and the cell number change was 3.64%.
For `O=C(NCC1CCCN(C(=O)Cc2ccccc2Cl)C1)c1ccc(F)cc1` (stereo unspecified), the Potency was “inactive” and the cell number change was 17.2%.
For `CN(C)S(=O)(=O)c1cccc(NC(=O)COC(=O)CNC(=O)c2ccccc2F)c1`, the Potency was “inactive”.
In the case of `Cc1nnnn1/C(=C\c1ccccc1)C(=O)OCC(=O)Nc1cccc(S(=O)(=O)N(C)C)c1`, the Potency is reported as 3.66 µM (active) and the cell number change is reported as -25%.
In the case of `Cc1nnnn1/C(=C\c1ccccc1)C(=O)OCC(=O)NC(C)(C)C`, the Potency is reported as 4.11 µM (active) and the cell number change is reported as -11.4%.
For `CC(=O)c1ccccc1NC(=O)COC(=O)c1ccccc1NC(=O)c1ccccc1`, the Potency was “inactive” and the cell number change was -15%.
For `NS(=O)(=O)c1cccc(NC(=O)COC(=O)C2(c3cccc(F)c3)CCCC2)c1`, the Potency was “inactive” and the cell number change was -1.45%.
For `CC(=O)c1ccccc1NC(=O)COC(=O)/C(=C/c1ccccc1)n1nnnc1C`, the Potency was 7.31 µM (active) and the cell number change was -27.9%.
For `CC(C)(C)NC(=O)COC(=O)c1ccccc1Oc1ccccc1`, the Potency was “inactive”.
For `Cc1cc(C(=O)OCC(=O)Nc2cccc(S(=O)(=O)N(C)C)c2)c2ccccc2n1`, the Potency was “inactive” and the cell number change was -13.9%.
For `CN(C)S(=O)(=O)c1cccc(NC(=O)COC(=O)C2(c3ccccc3F)CCCC2)c1`, the Potency was 8.2 µM (active) and the cell number change was -25.4%.
In the case of `CN(C)S(=O)(=O)c1cccc(NC(=O)CSc2nnnn2-c2ccccc2)c1`, the Potency is reported as “inactive” and the cell number change is reported as -3.51%.
In the case of `CC(=O)c1ccccc1NC(=O)COC(=O)c1c(C)nn(-c2ccccc2)c1C`, the Potency is reported as “inactive” and the cell number change is reported as -19.3%.
With `CC(C)(C)NC(=O)COC(=O)C1c2ccccc2Oc2ccccc21` the Potency was “inactive” and the cell number change was -10.4%.
In the case of `COc1ccc(C2N(c3ccc4c(c3)OCCO4)C(=O)C2(F)F)cc1OC` (stereo unspecified), the Potency is reported as “inactive” and the cell number change is reported as -17.8%.
With `Cc1c(Cl)cccc1NC(=O)NCc1ccc(F)cc1` the Potency was “inactive” and the cell number change was 3.73%.
In the case of `COc1cccc(-c2noc(C3CCCN(C(=O)c4cccc(F)c4)C3)n2)c1` (stereo unspecified), the Potency is reported as “inactive” and the cell number change is reported as -8.07%.
With `CCOc1ccc(N(CC(=O)Nc2ccc(C)c(C)c2)S(=O)(=O)c2c(C)[nH]c(=O)[nH]c2=O)cc1` the Potency was “inactive” and the cell number change was 10.2%.
With `CCC(C)NC(=O)C(=O)NCc1ccncc1` (stereo unspecified) the Potency was “inactive” and the cell number change was -9.14%.
With `CCc1ccc2oc(C(=O)N3CCN(C)CC3)cc(=O)c2c1` the Potency was “inactive” and the cell number change was 14.4%.
With `CC1C/C(=C\c2cccnc2)C(=O)/C(=C/c2cccnc2)C1` (stereo unspecified) the Potency was 5.17 µM (active) and the cell number change was -29%.
In the case of `CC1C/C(=C/c2cccs2)C(=O)/C(=C/c2cccs2)C1` (stereo unspecified), the Potency is reported as “inactive” and the cell number change is reported as -17.9%.
With `CC(C)/C=C1\CC/C(=C\c2cccnc2)C1=O` the Potency was “inactive” and the cell number change was -13.9%.
For `O=C1/C(=C/c2cccnc2)Cc2ccc(Cl)cc21`, the Potency was “inactive” and the cell number change was 24.8%.
In the case of `O=C1/C(=C/c2cccnc2)CC/C1=C\c1cccnc1`, the Potency is reported as “inactive” and the cell number change is reported as -4.02%.
With `O=C1/C(=C/c2cccnc2)CCC/C1=C\c1cccnc1` the Potency was 14.6 µM (active) and the cell number change was -13.8%.
With `CN(C)c1cccc(C(=O)NNC(=O)NC2CCCCC2)c1` the Potency was “inactive” and the cell number change was -5.42%.
In the case of `Cc1cccc2cc(CN(CC3CCCO3)S(=O)(=O)c3ccccc3)c3nnnn3c12` (stereo unspecified), the Potency is reported as “inactive” and the cell number change is reported as 3.31%.
In the case of `CC(CC(=O)Nc1cccc(F)c1)S(=O)(=O)c1ccc2c(c1)NC(=O)CO2` (stereo unspecified), the Potency is reported as “inactive” and the cell number change is reported as 6.92%.
In the case of `COc1ccc(NS(=O)(=O)c2ccc3c(c2)N(C(C)=O)CC(C)S3)c(OC)c1` (stereo unspecified), the Potency is reported as “inactive” and the cell number change is reported as 6.52%.
In the case of `COc1cc(/C=C2\C(=N)N3N=C(S(C)(=O)=O)SC3=NC2=O)ccc1OS(=O)(=O)c1ccccc1`, the Potency is reported as “inactive” and the cell number change is reported as -27%.
For `O=C(O)CCc1ccc(-c2ccc(F)cc2)n1Cc1ccco1`, the Potency was “inactive” and the cell number change was -0.476%.
With `COc1ccc(OCCNC(=O)c2ccccc2OCC(=O)N2CCCCC2)cc1` the Potency was “inactive” and the cell number change was -14.3%.
For `O=C(CN1CCCc2ccccc21)NC(=O)NCc1ccco1`, the Potency was “inactive” and the cell number change was 15.9%.
With `CCCNC(=O)c1ccc(N2CCC3(CC2)CC(c2ccccc2)=NO3)c(NC(=O)c2ccco2)c1` the Potency was 5.17 µM (active) and the cell number change was -21.9%.
With `COc1ccc(OC)c(-c2csc(NC(=O)C3CSC4(C)CCC(=O)N34)n2)c1` (stereo unspecified) the Potency was “inactive”.
With `CCNc1nc(NCC)n2c(SCC(=O)c3ccccc3Cl)nnc2n1` the Potency was “inactive”.
With `CCC(=O)N(CCC(c1ccccc1)c1ccco1)Cc1cccs1` (stereo unspecified) the Potency was “inactive” and the cell number change was 1.01%.
In the case of `O=C(CCN1C(=O)/C(=C/c2ccccc2)SC1=S)N[C@@H](CO)Cc1ccccc1`, the Potency is reported as “inactive” and the cell number change is reported as -19.2%.
In the case of `CCN(CC)S(=O)(=O)c1cccc2cccnc12`, the Potency is reported as 7.31 µM (active) and the cell number change is reported as -17.9%.
In the case of `CSc1ccc(C(=O)C2CCCN(C(=O)c3cc4cc(F)ccc4[nH]3)C2)cc1` (stereo unspecified), the Potency is reported as “inactive” and the cell number change is reported as 18.3%.
For `COc1ccc(/C=N/S(=O)(=O)c2ccc(C)cc2)cc1`, the Potency was “inactive”.
In the case of `CCCN1Cc2cccc(C(=O)NCCCOC(C)C)c2C1=O`, the Potency is reported as “inactive” and the cell number change is reported as 2.03%.
In the case of `O=C(NC(Cc1ccccc1)C(=O)O)/C(=C/c1ccco1)NC(=O)c1cccc(Br)c1` (stereo unspecified), the Potency is reported as “inactive” and the cell number change is reported as -18%.
For `O=C(c1cc(-c2ccc(O)cc2)on1)N1CCN(c2ccc(F)cc2)CC1`, the Potency was “inactive” and the cell number change was -16.1%.
With `C[N+]1(CCCCSc2ccc(O)cc2)CCCCC1` the Potency was 4.61 µM (active) and the cell number change was -4.93%.
For `COc1ccc(S(=O)(=O)N2CCN(c3nc4ccccc4nc3-n3nc(C)cc3C)CC2)cc1`, the Potency was “inactive” and the cell number change was -0.676%.
For `CC1CCCCC1NC(=O)CN1C(=O)COc2ccccc21` (stereo unspecified), the Potency was “inactive” and the cell number change was -0.697%.
In the case of `CCOC(=O)COc1nc2c(c(-c3ccco3)c1C#N)CCc1ccccc1-2`, the Potency is reported as “inactive” and the cell number change is reported as 3.1%.
With `COc1ccc(-c2nnnn2C)cc1S(=O)(=O)NCc1ccccc1` the Potency was “inactive” and the cell number change was -12.1%.
For `CC1CC(C)CN(C(=O)COC(=O)c2c[nH]c3ccccc23)C1` (stereo unspecified), the Potency was 0.92 µM (active) and the cell number change was -17%.
With `CCC(C)NCCOCCSc1ccc(Cl)cc1` (stereo unspecified) the Potency was “inactive” and the cell number change was 14.1%.
In the case of `COc1cccc(CNC(=O)C2CCCN(c3ncnc4c3nc3n4CCCCC3)C2)c1` (stereo unspecified), the Potency is reported as “inactive”.
For `CC(NC(=O)C1CCCN(C(=O)N(C)C)C1)c1ccccc1` (stereo unspecified), the Potency was 25.9 µM (active) and the cell number change was 2.04%.
With `O=C(CN(C(=O)c1csnn1)c1ccc(Cl)cc1)NCc1ccc2c(c1)OCO2` the Potency was “inactive” and the cell number change was 3.81%.
With `Cc1ccccc1C(=O)N1CCCC(N2CCN(Cc3ccc4c(c3)OCO4)CC2)C1` (stereo unspecified) the Potency was “inactive” and the cell number change was 0.496%.
In the case of `Cc1ccnc2c1ccc1c(C)ccnc12`, the Potency is reported as “inactive” and the cell number change is reported as -0.829%.
